Laboratory results: a collection of fitness landscapes (doi:10.1016/j.celrep.2020.107928)
The full ranking holds about 81,000 sequences; the median of “one-hybrid fitness for binding parS DNA” is about -0.17, and the highest 2% start at about 0.51. The entries come from a sample that favours the highest values as a whole.

B1: Caulobacter ParB omega fusion; a variant is named by its letters at X, in order, B8GW30 (parent)
chain: MESVVVGEPGMSEGRRGLGRGLSALLGEVDAAPAQAPGEQLGGSREAPIEILQRNPDQPRRTFREEDLEDLSNSIREKGVLQPILVRPSPDTAGEYQIVAGERAWRAAQRAGLKTVPIMVRELDDLAVLEIGIIENVQRADLNVLEEALSYKVLMEKFERTQENIAQTIGKSXSHVANXMRLLXLPDEVQSYLVSGELTAXHARAIAAAADPVALAKQIIEGGLSVRETEALARKAPNLSAGKSKGGRPPRVKDTDTQALESDLSSVLGLDVSIDHRGSTGTLTITYATLEQLDDLCNRLTRGI

Variants of: B1
Experiment: one-hybrid fitness for binding parS DNA (scaled: cognate 1, non-cognate 0); higher = stronger binding
Conditions: with parS DNA site
Summary of the method: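 Pre- and post-selection plasmids were Illumina-sequenced, three replicate libraries were pooled, and any variant with under 10 reads was removed. The libraries were Caulobacter ParB with four specificity codons randomised, selected in E. coli USO through a HIS3 reporter whose site is 19 bp from the promoter. Cells grew 48 hours at 37°C on M9 without histidine, with 0.1 mM IPTG and 5 mM 3-AT. Fitness is the log change in variant-to-wild-type read ratio, rescaled against cognate and non-cognate.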

Variant	one-hybrid fitness for binding parS DNA
KPTT	≤ 0.2
WGPD	≤ 0.2
RKGD	≤ 0.2
RTGN	0.44
RHGD	≤ 0.2
RKGS	0.833
RTGD	≤ 0.2
RIGS	0.959
RIGN	0.477
RTGS	0.92
RHGN	0.363
RIGP	≤ 0.2
RHGS	0.888
RKGN	0.429
NELG	≤ 0.2
VCTS	≤ 0.2
QDQT	≤ 0.2
APQI	≤ 0.2
TGHY	≤ 0.2
LTYE	≤ 0.2
FDTS	≤ 0.2
VQYL	≤ 0.2
GTNP	≤ 0.2
RSGS	0.983
RSGD	≤ 0.2

Variant	one-hybrid fitness for binding parS DNA
RIGY	0.51
RCGY	0.43
RSGN	0.46
LCDD	≤ 0.2
TNCY	≤ 0.2
FSDT	≤ 0.2
KCRM	≤ 0.2
RMIQ	≤ 0.2
RMPR	≤ 0.2
RMPH	≤ 0.2
RMIT	0.752
RMPT	0.625
RMIK	≤ 0.2
VQYW	≤ 0.2
INEC	≤ 0.2
RQWY	0.418
TEPE	≤ 0.2
RSAC	0.932
RSAN	0.426
RCAC	1.02
REAC	≤ 0.2
RPAC	≤ 0.2
RSAH	0.226
IILS	≤ 0.2
TCRI	≤ 0.2

Variant	one-hybrid fitness for binding parS DNA
KHHT	≤ 0.2
HMNT	≤ 0.2
RTIK	≤ 0.2
RTPP	≤ 0.2
RTPG	0.764
RTPQ	≤ 0.2
RTIF	0.233
RTIG	0.98
KRWW	≤ 0.2
KLNR	≤ 0.2
RHAA	0.534
NHAA	≤ 0.2
RHFA	0.516
VDYT	≤ 0.2
NQNT	≤ 0.2
HAPR	≤ 0.2
EKTR	≤ 0.2
PFKA	≤ 0.2
DHKA	≤ 0.2
RFKA	0.571
RHVA	0.499
RGKA	0.475
RWKA	0.574
RHKA	0.692
RFVA	0.44

Variant	one-hybrid fitness for binding parS DNA
RCKA	0.844
RWVA	0.329
RPKA	≤ 0.2
RWYA	0.348
KSVS	≤ 0.2
ATSF	≤ 0.2
PVTI	≤ 0.2
GNRN	≤ 0.2
MTHT	≤ 0.2
IATE	≤ 0.2
RSKA	0.716
RDKA	≤ 0.2
REKA	≤ 0.2
QRTQ	≤ 0.2
GFIG	≤ 0.2
RLGR	≤ 0.2
RLSM	0.329
RLGF	0.278
RLWH	0.3
RLWT	0.889
RLRM	0.376
RLRR	≤ 0.2
RLSK	≤ 0.2
RLRT	0.834
RLGT	0.925

Variant	one-hybrid fitness for binding parS DNA
RLWP	0.201
RLST	0.939
FKLC	≤ 0.2
YRAS	0.283
WVWC	≤ 0.2
TRNR	≤ 0.2
QCLA	≤ 0.2
HCDK	≤ 0.2
RLYT	0.943
RLQF	0.229
RLCT	0.923
RLQK	≤ 0.2
RLYM	0.364
RLLT	0.961
RLQT	0.946
RLLD	0.231
RLLP	≤ 0.2
RLYQ	≤ 0.2
RLCD	≤ 0.2
RLCP	≤ 0.2
YINM	≤ 0.2
QHNA	≤ 0.2
HQSH	≤ 0.2
KQRG	≤ 0.2
FYRR	≤ 0.2

Variant	one-hybrid fitness for binding parS DNA
EMVC	≤ 0.2
TCPF	≤ 0.2
RLHR	≤ 0.2
RLHY	0.473
RLHT	0.937
RHNG	0.953
RHPG	0.451
RHNF	≤ 0.2
RHYP	≤ 0.2
RHQG	0.973
RHNR	≤ 0.2
RHIG	0.705
RHIF	≤ 0.2
RHQR	≤ 0.2
RHYD	≤ 0.2
RHYG	0.95
REQG	≤ 0.2
HCSV	≤ 0.2
DCCS	≤ 0.2
HYWT	≤ 0.2
QSAL	≤ 0.2
FRKP	≤ 0.2
GIVG	≤ 0.2
PFTT	≤ 0.2
ALPV	≤ 0.2

Variant	one-hybrid fitness for binding parS DNA
QCAF	≤ 0.2
RHCG	0.95
RHLQ	≤ 0.2
RHHK	≤ 0.2
RHHQ	≤ 0.2
RHDG	0.917
RHCK	≤ 0.2
RHDN	0.33
RHHG	0.967
RHDD	≤ 0.2
RHLF	0.23
RHLG	0.967
RHCM	≤ 0.2
KRLV	≤ 0.2
YFQT	≤ 0.2
TWNC	≤ 0.2
KIDC	≤ 0.2
YREL	≤ 0.2
QRPG	≤ 0.2
ANRV	≤ 0.2
RHGH	≤ 0.2
RHSR	≤ 0.2
RHSG	0.958
RHRP	≤ 0.2
RHGP	≤ 0.2

Variant	one-hybrid fitness for binding parS DNA
RHRG	0.903
RHGG	0.939
RHRH	0.232
RHSQ	≤ 0.2
KVHG	≤ 0.2
IAKA	≤ 0.2
MESK	≤ 0.2
TRMT	≤ 0.2
GQVV	≤ 0.2
AIVR	≤ 0.2
KQMS	≤ 0.2
GWHV	≤ 0.2
VEGN	≤ 0.2
TSSY	≤ 0.2
DLYA	≤ 0.2
RLCA	0.609
RDNA	≤ 0.2
NLNA	≤ 0.2
NLCA	≤ 0.2
ALYA	≤ 0.2
DLCA	≤ 0.2
RLNA	0.62
DLDA	≤ 0.2
RLYA	0.607
RLDA	0.588

Variant	one-hybrid fitness for binding parS DNA
ASVG	≤ 0.2
YGDG	≤ 0.2
VARP	≤ 0.2
TRNE	≤ 0.2
SERK	≤ 0.2
TYPS	≤ 0.2
QKME	≤ 0.2
QGRS	≤ 0.2
LGAW	≤ 0.2
LDKA	≤ 0.2
WVHI	≤ 0.2
RLRA	0.727
DLRA	≤ 0.2
NLRA	≤ 0.2
SEQC	≤ 0.2
TFQR	≤ 0.2
RIIA	0.499
NISA	≤ 0.2
RISA	0.608
RIPA	0.29
RILA	0.576
RIYA	0.613
RICA	0.525
NICA	≤ 0.2
HSNV	≤ 0.2

Variant	one-hybrid fitness for binding parS DNA
QGKW	≤ 0.2
YPTH	≤ 0.2
PDPT	≤ 0.2
YNHR	≤ 0.2
PMSC	≤ 0.2
NLLT	≤ 0.2
NQHT	≤ 0.2
WWRT	≤ 0.2
PCFG	≤ 0.2
YQHR	≤ 0.2
RIQA	0.576
NIRA	≤ 0.2
RIEA	0.451
RIRA	0.672
RIGA	0.661
RIHA	0.574
TSST	≤ 0.2
VTVI	≤ 0.2
IMSG	≤ 0.2
ENNW	≤ 0.2
TFVM	≤ 0.2
KSAC	≤ 0.2
DWTC	≤ 0.2
TPML	≤ 0.2
CISV	≤ 0.2

Variant	one-hybrid fitness for binding parS DNA
RIWA	0.539
THES	≤ 0.2
MCDC	≤ 0.2
NYQC	≤ 0.2
NSQY	≤ 0.2
HMPR	≤ 0.2
PPDT	≤ 0.2
ARRF	≤ 0.2
RQDG	0.93
RQRP	≤ 0.2
RQHF	0.231
RQRG	0.97
RQHG	1.01
RQRH	0.249
RQHK	≤ 0.2
RQWG	0.877
RQDD	≤ 0.2
RQDH	≤ 0.2
RQWM	0.233
RQWK	≤ 0.2
WATG	≤ 0.2
TFEV	≤ 0.2
KKQL	≤ 0.2
VEMW	0.21
SPRE	≤ 0.2

Variant	one-hybrid fitness for binding parS DNA
VHIS	≤ 0.2
HAND	≤ 0.2
MQAL	≤ 0.2
RQQN	0.469
RQYD	≤ 0.2
RQQH	≤ 0.2
RQNF	0.216
RQNG	1.01
RQYH	≤ 0.2
RQYG	0.994
RQNM	0.325
RQLH	≤ 0.2
RQLG	0.982
RQQG	0.99
RQLD	≤ 0.2
YEKG	≤ 0.2
MTTE	≤ 0.2
PMRC	≤ 0.2
TKTN	≤ 0.2
ESQE	≤ 0.2
PCYG	≤ 0.2
FVTS	≤ 0.2
VWVK	≤ 0.2
TAGS	≤ 0.2
QLHQ	≤ 0.2

Variant	one-hybrid fitness for binding parS DNA
GGAM	≤ 0.2
MKCT	≤ 0.2
RQGF	0.234
RQGQ	≤ 0.2
RQCG	0.97
RQSD	≤ 0.2
RQGG	0.945
RQSG	0.984
RQSH	≤ 0.2
RQCY	0.412
RQCR	≤ 0.2
NETE	≤ 0.2
YGVD	≤ 0.2
VVSY	≤ 0.2
LSGR	≤ 0.2
